Source: PubChem BioAssay
BJeLR lethal: kills HRASV12-expressing BJeLR cells. BJeLR (HRASV12) viability, CellTiter-Glo ATP luminescence, 48 h. inhibition, % (test concentration not listed). actives 0.17% (n = 300,000). AID 1554; in the data active = inhibition above about 50%; inconclusive = no clear call, values can overlap the other calls
BoNT F protease: inhibitors of Botulinum neurotoxin F light chain protease; Multiplex microsphere protease cleavage assay, flow cytometry; inhibition, % at 10 µM; actives 0.22% (n = 360,000); AID 588497; in the data active = inhibition above about 35%, passing the limit was not always enough; inconclusive = no clear call, values can overlap the other calls; also: plate controls were buffer without enzyme for full effect and enzyme alone for no effect
BoNT-A LC inh2: inhibitors of Botulinum neurotoxin A light chain protease | multiplex microsphere protease substrate cleavage, flow cytometry | inhibition, % at 10 µM | actives 0.17% (n = 360,000); also: plate controls were buffer without enzyme for full effect and enzyme alone for no effect
Autofluor counter: counter-screen for toxin protease inhibitors: compound fluorescence. compound autofluorescence counterscreen, microsphere flow cytometry; active compounds read high. fluorescence intensity (no concentration beside the values). actives 3.1% (n = 360,000). AID 624483; in the data active = fluorescence intensity above about 16000; inconclusive = no clear call, values can overlap the other calls
Anthrax LF inh2: blocks Bacillus anthracis lethal factor protease. P15917. multiplex microsphere protease cleavage assay, LF. inhibition, % at 10 µM. actives 0.12% (n = 360,000). AID 588501; also: plate controls were buffer without enzyme for full effect and enzyme alone for no effect
Vc quorum ag: inducers of Vibrio cholerae quorum light production without autoinducers; V. cholerae BH1578 lux reporter, luminescence, 6 h; activation, % at 18.7 µM; actives 0.16% (n = 350,000); AID 588436; in the data active = activation mostly above about 9.7%, no sharp cut-off; inconclusive = no clear call, values can overlap the other calls; inactive = mostly below about 3.7%
Numbers without * were called inactive; i = inactive; ? = inconclusive; . = no result shown. Sampled rows, rich in hits. Any-hit rate of the full collection: about 3.7%. Rule as the data show it, unless noted: active = inhibition above about 30%; inconclusive = no clear call, values can overlap the other calls; inactive = below that.

SMILES	BJeLR lethal	BoNT F protease	BoNT-A LC inh2	Autofluor counter	Anthrax LF inh2	Vc quorum ag
CCc1cccc(C)c1NC(=S)NCc1ccccc1	3	-2	-1	2105	0	-3
O=C(CCSc1nc(-c2ccco2)cc(C(F)(F)F)n1)N1CCN(c2ccccc2)CC1	-6	-6	-1	3320	-6	-1
Cc1ccsc1C1C2=C(CC(C)(C)CC2=O)Nc2ncnn21 (stereo not given)	-6	-12	0	5800	-3	0
Cc1cnc(CNc2nc3cc(-c4ccccc4C)sc3c(=O)n2C)cn1	.	-5	0	3831	-4	0
Cc1ccc(CNC(=O)c2ccc(S(=O)(=O)N3CCCCC3)cc2)cc1	.	23	3	5483	0	1
CC(=O)N1CCN(Cc2nc3cc(NC(=O)C4CCCCC4)ccc3n2C)CC1	1	-1	?	20181*	2	4
O=c1ccoc2ccccc12	.	6	0	4952	3	0
N[C@@H](Cc1ccccc1)c1nnc(SCc2ccccc2Cl)o1	-2	-5	?	19863*	1	-4
CN(C)C(=O)c1cc2c(c(-c3cccc(-c4ccccc4F)c3)n1)[C@@H](CCO)N(S(C)(=O)=O)C2	.	-5	0	5522	10	.
CCN(CC)CCCn1c(SCC(=O)NCC2CCCO2)nc2ccccc2c1=O (stereo not given)	.	8	-3	?	6	5
Cc1cc(C)nc(N2CCCC(C(=O)Nc3ccc4nc(C)c(C)nc4c3)C2)n1 (stereo not given)	0	-8	0	8398	1	0
CCOc1ccccc1NC(=O)c1ccccc1N(C)S(C)(=O)=O	-11	-5	0	4808	0	i
COc1ccc(-n2c(SCC(=O)NCCC(C)C)nc3ccsc3c2=O)cc1	-7	5	1	21316*	-3	14
O=C(c1cccc(S(=O)(=O)N2CCOCC2)c1)N1CCN(c2ccc(F)cc2)CC1	15	5	4	21227*	-5	0
CN1CCS/C1=C/C=C1/SC(=S)N(Cc2ccccc2)C1=O	-8	-4	29	4757	12	-1
CSc1nc(NC(C)(C)C)nc(Oc2ccc(=O)[nH]n2)n1	3	-1	1	19465*	-4	i
CC(O)(CS(=O)(=O)Cc1ccccc1)C(=O)Nc1cccc(C(F)(F)F)c1 (stereo not given)	0	1	1	20560*	0	-1
CCOc1oc(-c2ccc(OC)cc2)nc1C(F)(F)F	8	-1	0	16401*	0	i
COc1ccc(NC(=O)c2cccc3c(-c4ccc(O)c(OC)c4)coc23)cc1	.	-3	-1	3901	-9	0
COc1ccc(-c2nnc(SCc3c(C)noc3C)n2N)cc1OC	-11	-1	0	19531*	0	2
C=CCn1c(Cc2ccc(OC)cc2)nnc1SCC(N)=O	-16	2	2	22116*	-6	i
O=C1Nc2ccccc2N(O)N1c1ccc(Cl)cc1	-4	-5	0	2426	-2	1
CC(=O)Nc1cc(-c2cccnc2)cn2c(-c3cccc(C(F)(F)F)c3)cnc12	.	-5	0	3581	-5	0
COc1ccc(CNC(=O)C2CC(c3cccc(OC)c3)=NO2)cc1 (stereo not given)	5	9	9	19613*	-9	0
CC1CC(C)CN(C(=O)Cn2c(SCC(=O)N3CCc4ccccc4C3)nc3ccccc32)C1 (stereo not given)	5	26	-1	4589	1	i
SMILES	BJeLR lethal	BoNT F protease	BoNT-A LC inh2	Autofluor counter	Anthrax LF inh2	Vc quorum ag
Nc1nc(N)c2cc(Sc3ccc(Cl)cc3)ccc2n1	.	-2	0	3925	-8	i
CCOC(=O)C(C)C1(O)c2ccccc2-c2ncccc21 (stereo not given)	1	-8	?	23373*	-2	i
CC(=O)OC1CC(C)N(C(=O)c2ccccc2)c2ccc(C)cc21 (stereo not given)	-2	-8	-5	25080*	-2	1
N#CCSc1nnc(-c2ccc(S(=O)(=O)N3CCOCC3)cc2)n1CC1CCCO1 (stereo not given)	-1	-6	?	22267*	-6	i
CC(=O)N1CCN(C(=O)COC(=O)/C=C/c2ccccc2[N+](=O)[O-])CC1	.	2	0	3593	-4	-6
CC(C)(C)c1ccc(C(=O)N2CCOC23CCCCC3)cc1	.	-16	0	4227	0	.
Cn1c(COc2ccccc2)nnc1SCC(=O)Nc1ccc2c(c1)OCO2	-8	0	0	10530	0	0
CN(C)S(=O)(=O)c1ccc(C(=O)N(c2ccccn2)c2ccccn2)cc1	1	2	1	22500*	0	-7
CCC(=O)Nc1cccc(-c2nc3ccc(C)cc3o2)c1	-3	.	.	.	.	i
CN(c1ccc(C(=O)NCc2ccc3c(c2)OCO3)cc1)S(C)(=O)=O	7	3	3	22044*	0	0
Cc1onc(-c2c(F)cccc2Cl)c1C(=O)Nc1cc(S(=O)(=O)N2CCCCC2)ccc1O	.	.	.	.	.	-1
Cc1ccccc1NC(=O)c1cccc(N2C(=O)C3C4CCC(C4)C3C2=O)c1 (stereo not given)	0	-5	?	23697*	-1	i
O=C(Nc1ccccc1-c1nnc(SCc2ccccc2)o1)c1ccccc1	1	-6	-2	11346	1	-1
O=C(O)C1(NS(=O)(=O)c2ccc(Cl)cc2)CCCCC1	4	2	?	19428*	-4	4
CCS(=O)(=O)Nc1ccc(C2=NN(C(=O)c3ccco3)C(c3cccc(F)c3)C2)cc1 (stereo not given)	-8	-5	0	2506	0	1
CCOCCCNC(=O)CS(=O)(=O)Cc1nc(-c2cccc(OC)c2)oc1C	11	2	?	21852*	-1	i
CCN(CC)C(=O)CSc1nc2ncccc2[nH]1	9	-4	?	24215*	0	i
O=C(Nc1ccc(N2CCOCC2)cc1)c1cccc(S(=O)(=O)N2CCCCCC2)c1	8	5	1	3868	0	-1
CCOC(=O)c1ccc(S(=O)(=O)Nc2cc(C(C)(C)C)no2)cc1	-6	0	-2	24179*	-2	2
COc1ccc(OC)c(Nc2nc(-c3cccc([N+](=O)[O-])c3)nc3ccccc23)c1	2	-8	-4	25968*	-3	i
